# Results published in PubChem BioAssay (Tox21).
# Several values for one entry are separate records, joined by “and”; a condition that tells them apart may be missing. Identical values can stand only once. Records with an inconclusive call do not appear. More than one record can exist for a structure, and the calls need not agree. Activity calls are given as the source filed them. Unless noted, the call rests on the fitted dose curve; in most records, active means well fitted curve in the direction sought with a large enough effect in the repeat runs; inconclusive means weak or mixed curves; inactive means no such curve, though single readings can be large; an effect the other way counts as inactive or inconclusive.
# System: not listed separately
# Experiment: qHTS assay to identify small molecule that activate the aryl hydrocarbon receptor (AhR) signaling pathway - cell viability counter screen (AID 743086); further: nearly all actives have a fitted effect of over 45% in size;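 on viability change, negative = cytotoxic: HepG2 liver cells carrying the AhR DRE luciferase reporter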
# Conditions: HepG2-AhR-luc viability, CellTiter-Fluor, 24 h; series mostly up to 70.3 µM; viability change, negative = cytotoxic: at the top concentration
# Procedure, shortened: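 HepG2-AhR-luc (HG2L7.5c1) cells, 4000/well, were preincubated 5 h at 37C, exposed to compound in qHTS format for 24 hr at 37C, then given CellTiter-Fluor for 30 min; viability was read as fluorescence in the reporter wells.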
# On the % scale 0 is the no-effect control and ±100 the full control effect; potency means the concentration at half of the fitted maximal effect.
Structure (SMILES),"viability change, negative = cytotoxic",Potency
Cc1ccc(-n2nc(C(C)(C)C)cc2NC(=O)Nc2ccc(OCCN3CCOCC3)c3ccccc23)cc1,-8.12% (inactive),–
Cc1ccc2oc(CN(Cc3ccccc3)C(=O)Nc3c(F)cc(F)cc3F)c(-c3ccc(Cl)cc3)c2c1,-12% (inactive),–
CCCCCCCCOC(=O)c1ccc(O)cc1,–,inactive
CC(C)(C)NC(=O)[C@@H]1C[C@@H]2CCCC[C@@H]2CN1C[C@@H](O)[C@H](Cc1ccccc1)NC(=O)[C@H](CC(N)=O)NC(=O)c1ccc2ccccc2n1,–,26.6 µM (active) and 22 µM (active)
CC(C)CCCCCCCCCCCCCCC(=O)O,0.705% (inactive),–
Cc1ccc(O)c(C(C)(C)C)c1,–,61 µM (active) and inactive
CCCCc1oc2ccc(NS(C)(=O)=O)cc2c1C(=O)c1ccc(OCCCN(CCCC)CCCC)cc1,–,26.6 µM (active)
Cc1cccc(CN2CCN(C(c3ccccc3)c3ccc(Cl)cc3)CC2)c1 (stereo not drawn),-0.0966% [at 32.5 µM] (inactive),–
CCCCC(CC)COC(=O)c1ccccc1C(=O)O (stereo not drawn),4.52% [at 95 µM] (inactive),–
O=C(Nc1cccc(Cl)c1)OCC#CCCl,–,27.3 µM (active)
Cc1onc(-c2c(Cl)cccc2Cl)c1C(=O)N[C@@H]1C(=O)N2[C@@H]1SC(C)(C)[C@@H]2C(=O)O,-0.287% (inactive),–
Fc1ccc([C@@H]2CCNC[C@H]2COc2ccc3c(c2)OCO3)cc1,–,26.6 µM (active)
Oc1ccc2c(c1)-c1ccccc1C2,-13.6% (inactive),–
Oc1c(Cl)cc(Cl)c2cccnc12,4.11% (inactive),–
Oc1cccc(-c2c3nc(c(-c4cccc(O)c4)c4ccc([nH]4)c(-c4cccc(O)c4)c4nc(c(-c5cccc(O)c5)c5ccc2[nH]5)CC4)C=C3)c1,–,26.6 µM (active) and 29.8 µM (active)
C=C(C)C(=O)OCC[N+](C)(C)C,-0.512% (inactive),–
CCCCCCCC[N+](CCCCCCCC)(CCCCCCCC)CCCCCCCC,–,43.2 µM (active)
CC(C)n1nc(-c2cc3cc(O)ccc3[nH]2)c2c(N)ncnc21,–,0.75 µM (active)
COc1cccc(N)c1,12% [at 95 µM] (inactive),–
CCCC1O[C@@H]2C[C@H]3[C@@H]4CCC5=CC(=O)C=C[C@]5(C)[C@H]4[C@@H](O)C[C@]3(C)[C@]2(C(=O)CO)O1 (stereo partly drawn),–,inactive
On1ccccc1=S,-27.2% (inactive),–
COc1ccc(C(=O)/C(Br)=C\C(=O)O)cc1,-16.9% (inactive),–
CCCCCCCCCCCCCCCC[N+](C)(C)CCN(Cc1ccc(OC)cc1)c1ncccn1,8.84% [at 32.5 µM] (inactive),–
O=C1Cc2cc(CCN3CCN(c4nsc5ccccc45)CC3)c(Cl)cc2N1,–,inactive
C=CC(=O)OCC(CO)(COCC(COC(=O)C=C)(COC(=O)C=C)COC(=O)C=C)COC(=O)C=C,–,6.04 µM (active)
CSc1ccc2c(c1)C(N1CCN(C)CC1)Cc1ccccc1S2 (stereo not drawn),–,29.8 µM (active)
Oc1ccc2cc(SSc3ccc4cc(O)ccc4c3)ccc2c1,–,inactive
Cc1nc(-c2ccc3c(c2)CCN(CCC2CCC(NC(=O)/C=C/c4ccc(F)cc4)CC2)CC3)no1 (stereo not drawn),-1.51% [at 32.5 µM] (inactive),–

# Molecular target: Peroxisome proliferator-activated receptor gamma (Homo sapiens) (UniProt P37231)
# Sequence (P37231 whole entry, looked up): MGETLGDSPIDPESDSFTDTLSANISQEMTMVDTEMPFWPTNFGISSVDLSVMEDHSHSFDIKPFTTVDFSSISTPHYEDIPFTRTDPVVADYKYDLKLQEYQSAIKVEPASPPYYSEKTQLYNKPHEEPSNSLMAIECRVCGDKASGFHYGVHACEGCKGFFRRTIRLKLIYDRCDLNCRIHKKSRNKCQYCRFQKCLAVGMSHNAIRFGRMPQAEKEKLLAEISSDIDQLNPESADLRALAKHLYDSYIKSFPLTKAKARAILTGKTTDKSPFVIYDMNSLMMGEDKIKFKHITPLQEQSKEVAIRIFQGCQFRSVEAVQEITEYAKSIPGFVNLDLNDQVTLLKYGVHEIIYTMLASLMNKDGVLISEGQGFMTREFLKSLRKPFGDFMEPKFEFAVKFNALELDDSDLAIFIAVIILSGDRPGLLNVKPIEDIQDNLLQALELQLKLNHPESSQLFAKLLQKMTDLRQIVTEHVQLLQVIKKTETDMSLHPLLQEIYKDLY
# Experiment: qHTS assay to identify small molecule agonists of the peroxisome proliferator-activated receptor gamma (PPARg) signaling pathway (AID 743094; active means well fitted activation curve with a large enough effect in the signal ratio in the repeat runs, not every such curve was filed as active; the % refers to the signal ratio)
# Conditions: HEK293H PPARg-UAS-bla, beta-lactamase FRET ratio, 17 h; series mostly up to 57 µM; activation: at the top concentration
# Procedure, shortened: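 Agonism was assessed in a beta-lactamase reporter system, HEK293H cells with a stably integrated UAS-bla construct under PPARg control; the 17 h treatment at 37C preceded a 1 h room-temperature FRET substrate read.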
Structure (SMILES),activation,Potency
Cc1ccc(O)c(C(C)(C)C)c1,0.4% (inactive),–
Cc1cccc(CN2CCN(C(c3ccccc3)c3ccc(Cl)cc3)CC2)c1 (stereo not drawn),-0.39% [at 26.2 µM] (inactive),–
Cc1onc(-c2c(Cl)cccc2Cl)c1C(=O)N[C@@H]1C(=O)N2[C@@H]1SC(C)(C)[C@@H]2C(=O)O,1.05% (inactive),–
Oc1ccc2c(c1)-c1ccccc1C2,-0.717% (inactive),–
C=C(C)C(=O)OCC[N+](C)(C)C,1.37% (inactive),–
CCCC1O[C@@H]2C[C@H]3[C@@H]4CCC5=CC(=O)C=C[C@]5(C)[C@H]4[C@@H](O)C[C@]3(C)[C@]2(C(=O)CO)O1 (stereo partly drawn),–,inactive
CCCCCCCCCCCCCCCC[N+](C)(C)CCN(Cc1ccc(OC)cc1)c1ncccn1,-5.78% [at 26.2 µM] (inactive),–
O=C1Cc2cc(CCN3CCN(c4nsc5ccccc45)CC3)c(Cl)cc2N1,–,inactive
[O-][n+]1ccccc1SSc1cccc[n+]1[O-],–,0.674 µM (active)
Oc1ccc2cc(SSc3ccc4cc(O)ccc4c3)ccc2c1,-7.35% (inactive),–
Cc1nc(-c2ccc3c(c2)CCN(CCC2CCC(NC(=O)/C=C/c4ccc(F)cc4)CC2)CC3)no1 (stereo not drawn),–,24.6 µM (active)

# Molecular target: Peroxisome proliferator-activated receptor gamma (Homo sapiens) (UniProt P37231)
# Experiment: qHTS assay to identify small molecule antagonists of the peroxisome proliferator-activated receptor gamma (PPARg) signaling pathway (AID 743191; calls by dose curve; further: nearly all actives have a fitted effect of over 30% in size)
# Conditions: HEK293H PPARg-UAS-bla, beta-lactamase ratio, antagonist, 17 h; series mostly up to 62.6 µM; ratio activity, negative = inhibition: at the top concentration
# Procedure, shortened: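 GeneBLAzer PPARg UAS-bla HEK293H cells carrying a UAS-driven beta-lactamase reporter were plated at 3000 cells/well, preincubated 5 h at 37C, then given compound for 17 h at 37C; LiveBLAzer B/G FRET substrate was read after 1 h at room temperature.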
Structure (SMILES),"ratio activity, negative = inhibition",Potency
Cc1ccc(O)c(C(C)(C)C)c1,-2.13% (inactive),–
Cc1onc(-c2c(Cl)cccc2Cl)c1C(=O)N[C@@H]1C(=O)N2[C@@H]1SC(C)(C)[C@@H]2C(=O)O,-4.12% (inactive),–
O=C1c2c(O)ccc(Nc3ccc(CCO)cc3)c2C(=O)c2c([N+](=O)[O-])ccc(O)c21,–,54.9 µM (active)
C=C(C)C(=O)OCC[N+](C)(C)C,–,2.18 µM (active)
CCCC1O[C@@H]2C[C@H]3[C@@H]4CCC5=CC(=O)C=C[C@]5(C)[C@H]4[C@@H](O)C[C@]3(C)[C@]2(C(=O)CO)O1 (stereo partly drawn),–,inactive
Oc1ccc2cc(SSc3ccc4cc(O)ccc4c3)ccc2c1,–,13.8 µM (active)

# System: not listed separately
# Experiment: qHTS assay to identify small molecule antagonists of the peroxisome proliferator-activated receptor gamma (PPARg) signaling pathway - cell viability counter screen (AID 743194); further: nearly all actives have a fitted effect of over 55% in size
# Conditions: PPARg-bla HEK293H viability, CellTiter-Glo luminescence, 17 h, co-treated with 50 nM rosiglitazone; series mostly up to 62.6 µM; activity change, negative = cytotoxicity: at the top concentration
# Procedure, shortened: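 PPARg-UAS-bla HEK293H cells were plated, rested 5 h at 37 C, then treated with compounds plus rosiglitazone (50 nM final) for 17 h at 37 C; viability was then read by CellTiter-Glo luminescence after 30 min at room temperature.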
Structure (SMILES),"activity change, negative = cytotoxicity",Potency
Cc1ccc(-n2nc(C(C)(C)C)cc2NC(=O)Nc2ccc(OCCN3CCOCC3)c3ccccc23)cc1,-14.7% (inactive),–
Cc1ccc2oc(CN(Cc3ccccc3)C(=O)Nc3c(F)cc(F)cc3F)c(-c3ccc(Cl)cc3)c2c1,-0.392% (inactive),–
CCCCCCCCOC(=O)c1ccc(O)cc1,–,inactive
CN1CCC(Nc2ncc3ncnc(Nc4ccc(F)c(Cl)c4)c3n2)CC1,-13.5% (inactive),–
O=C1C=CC(=O)N1,–,25.2 µM (active)
CCc1cc(SCc2sc(-c3ccc(C(F)(F)F)cc3)nc2CN2CCN(c3ccc(OC)cc3)CC2)ccc1OCC(=O)O,–,24.5 µM (active)
CC(C)(C)NC(=O)[C@@H]1C[C@@H]2CCCC[C@@H]2CN1C[C@@H](O)[C@H](Cc1ccccc1)NC(=O)[C@H](CC(N)=O)NC(=O)c1ccc2ccccc2n1,–,49.6 µM (active)
CC(C)CCCCCCCCCCCCCCC(=O)O,29.9% (inactive),–
Cc1ccc(O)c(C(C)(C)C)c1,-21.4% (inactive),–
CCCCc1oc2ccc(NS(C)(=O)=O)cc2c1C(=O)c1ccc(OCCCN(CCCC)CCCC)cc1,–,29.8 µM (active)
Cc1cccc(CN2CCN(C(c3ccccc3)c3ccc(Cl)cc3)CC2)c1 (stereo not drawn),-29.3% (inactive),–
CCCCC(CC)COC(=O)c1ccccc1C(=O)O (stereo not drawn),-29.4% [at 81.1 µM] (inactive),–
O=C(Nc1cccc(Cl)c1)OCC#CCCl,–,24.5 µM (active)
O=C1c2c(O)ccc(Nc3ccc(CCO)cc3)c2C(=O)c2c([N+](=O)[O-])ccc(O)c21,-26.9% (inactive),–
Fc1ccc([C@@H]2CCNC[C@H]2COc2ccc3c(c2)OCO3)cc1,-27.6% (inactive),–
CCCN(CCC)c1c([N+](=O)[O-])cc(C(F)(F)F)c(N)c1[N+](=O)[O-],–,19.4 µM (active)
Oc1ccc2c(c1)-c1ccccc1C2,-28.1% (inactive),–
Oc1cccc(-c2c3nc(c(-c4cccc(O)c4)c4ccc([nH]4)c(-c4cccc(O)c4)c4nc(c(-c5cccc(O)c5)c5ccc2[nH]5)CC4)C=C3)c1,–,29.8 µM (active)
C=C(C)C(=O)OCC[N+](C)(C)C,5.44% (inactive),–
CCCCCCCC[N+](CCCCCCCC)(CCCCCCCC)CCCCCCCC,–,10.9 µM (active)
CCCC1O[C@@H]2C[C@H]3[C@@H]4CCC5=CC(=O)C=C[C@]5(C)[C@H]4[C@@H](O)C[C@]3(C)[C@]2(C(=O)CO)O1 (stereo partly drawn),–,inactive
On1ccccc1=S,–,24.3 µM (active)
CC1=C(C(=O)OC(C)C)C(c2cccc([N+](=O)[O-])c2)C(C(=O)OC2CN(C(c3ccccc3)c3ccccc3)C2)=C(N)N1 (stereo not drawn),–,23.7 µM (active)
CCCCCCCCCCCCCCCC[N+](C)(C)CCN(Cc1ccc(OC)cc1)c1ncccn1,–,26.6 µM (active)
C=CC(=O)OCC(CO)(COCC(COC(=O)C=C)(COC(=O)C=C)COC(=O)C=C)COC(=O)C=C,–,3.05 µM (active)
[O-][n+]1ccccc1SSc1cccc[n+]1[O-],-21.5% [at 29.1 µM] (inactive),–
CSc1ccc2c(c1)C(N1CCN(C)CC1)Cc1ccccc1S2 (stereo not drawn),–,18.8 µM (active)
Cc1nc(-c2ccc3c(c2)CCN(CCC2CCC(NC(=O)/C=C/c4ccc(F)cc4)CC2)CC3)no1 (stereo not drawn),12.7% [at 29.1 µM] (inactive),–
